This is a sample that favours compounds with a hit; in the whole collection about 3.2% have one here.
PMP22 txn: PMP22 gene transcription modulation. S16 Pmp22-F2sN Schwann cells, FLuc/NLuc coincidence luminescence, 24 h. Potency, µM (highest dose often 57.5 µM), for inactives: at the top dose activity change, negative = inhibition, actives largely listed as inhibitors. 43,000 tested, 2% active. AID 1508649; active = clear falling dose curves in both reporters; inconclusive = both reporters move, but less clearly or upward; inactive = either reporter flat; the % is the NLuc reporter signal
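S16 Schwann cells carrying FLuc/NLuc coincidence reporter in the Pmp22 3' UTR treated with compound 24 h at 37C; FLuc then NLuc luminescence read sequentially by dual-luciferase reagents.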
p53null 32C tox: kills p53 null cells at the permissive temperature | H1299-neo p53 null cells, ATP luminescence, 24 h, 32C | Potency, µM (top dose mostly 46.1 µM), inactives show at the top dose activity change, negative = cytotoxicity, hits mostly cytotoxic | 55,000 tested, 0.62% active | AID 903;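 also: 0% = DMSO only and -100% = full killing by 100 µM tamoxifen; nearly all actives have a fitted effect of over 55% in size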
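Cells lacking p53 (H1299-neo) are plated at 600 per well and allowed to settle overnight at 37C. Test compounds (up to 46 uM) are added and held 24 hours at 32C, then ATP is quantified by luminescence.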
S16 viability: toxic to S16 Pmp22-F2sN Schwann cells. S16 Pmp22-F2sN Schwann cells viability, CellTiter-Glo, 24 h. Potency, µM (highest dose often 57.5 µM), for inactives: top-dose activity change, negative = cytotoxicity, most hits filed as cytotoxic. 43,000 tested, 0.48% active. AID 1508642; also: nearly all actives have a fitted effect of over 65% in size
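Viability was measured by CellTiter-Glo luminescence (15 min, room temperature). This followed 24 h at 37 °C of compound exposure (23 nL pin transfer) in S16 Pmp22-F2sN Schwann cells, 500-1,000 per well.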
mTORC1 inh: mTORC1 pathway inhibition measured by phospho-rpS6. Tsc2-/- p53-/- MEF, phospho-rpS6 immunofluorescence/PI, 24 h. Potency, µM (highest dose often 38.3 µM), for the others: at the highest dose activity change, negative = inhibition, actives largely listed as inhibitors. 44,000 tested, 0.78% active;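 also: plate controls were DMSO for no effect and rapamycin for full effect; nearly all actives have a fitted effect of over 50% in size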
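Readout is phospho-S6 Alexa 488 signal normalized to PI per well, reported as % active cells with thresholds set from rapamycin (7.5 nM) and DMSO controls. Cells: Tsc2-/-, p53-/- MEFs, 24 hrs compound at 37 C; PI cell number serves as viability.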
p53null 39C tox: selectivity test: cytotoxicity in p53 null cells, nonpermissive temperature; H1299 p53-null (neo) cells, 39C, ATPlite viability, 24 h; Potency, µM (doses to about 46.1 µM), inactives show at the highest dose activity, negative = cell killing, actives largely listed as cytotoxic; 55,000 tested, 0.97% active; AID 904;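 also: 0% = DMSO only and -100% = full killing by 100 µM tamoxifen; nearly all actives have a fitted effect of over 50% in size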
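Luminescent ATP signal reported cell survival after H1299 lines (neo, p53 null; or p53 A138V) received up to 46 uM compound and 24 hr incubation at 39C.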
An asterisk follows results filed as active; u = inconclusive; x = no result given; [ ] = dose if it differs, or a comment. Unless noted, calls follow the shape of the dose curve; as a rule, active = well fitted curve in the direction sought with a large enough effect; inconclusive = small, poorly fitted or top-dose-only effect, or another doubt; inactive = no such curve, though single readings can be large; an effect the other way counts as inactive or inconclusive. Unless noted, % is scaled to controls: 0 for no effect and ±100 for the full control effect; potency is read from the fitted curve at half-maximal effect.

SMILES	PMP22 txn	p53null 32C tox	S16 viability	mTORC1 inh	p53null 39C tox
Cc1c(Cl)cccc1NC(=O)Cn1cc(C(=O)C2CCCCC2)c2ccccc21	10µM*	14%	u	-23%	u
Cc1cccc(OC(=O)c2cc(-c3ccc(C)c(C)c3)on2)c1	-5%	-26%	13%	-1%	u
CCc1ccc(-n2nc(CO)c(C(=O)NC)n2)cc1	-1%	u	0%	4%	20µM*
CCOCCCNC(=O)c1ccc(Cn2c(=O)c3cccn3c3cccnc32)cc1	11µM*	19%	21%	-15%	-13%
Cc1cccc(N2CCN(c3ncnc4c3nc3n4CCCCC3)CC2C)c1 (configuration not stated)	4.4µM*	-3%	8.9µM*	9.3µM*	u
Cc1ccccc1CCNC(=O)c1cc2ccccn2n1	x	u	x	0%	10µM*
COc1ccc(-c2nc3ccccc3o2)cc1NC(=O)C(C)Oc1ccc(Cl)cc1Cl (configuration not stated)	14µM*	1%[9.22 µM]	0%	-17%	-18%
CCN(CC)CCNC(=O)c1cc2c(=O)[nH]c3ccc(C)cc3c2s1	u	7%	6%	-1%	20%
COCc1nc2ccccc2n1Cc1cccc(C)c1	-20%	-7%	15%	-1%	-15%
Cc1nnc(N2C(=O)c3oc4ccccc4c(=O)c3C2c2cccc(OCCC(C)C)c2)s1 (configuration not stated)	7%	5%	2%	3%	-14%
Cc1nn2cc(-c3ccc(OC(C)C)cc3)nc2s1	u	16µM*	9%	-17%	13µM*
COc1ccccc1-c1cc(C(F)(F)F)nc(S(=O)(=O)CCCC(=O)Nc2cc(OC)c(OC)c(OC)c2)n1	0%	u	8%	0%	u
CCc1ccc2nc(N3CCC(C(=O)O)CC3)sc2c1	24%	7.9µM*	-3%	-1%	5µM*
CCOc1cc(CNC(=O)c2ccc(NC(=O)c3nsc4ccccc34)cc2)ccc1OC	7%	-22%	-16%	u	-13%
CCC(Sc1nc2nccnc2c(=O)n1Cc1ccc(F)cc1)C(=O)NC1CCCCC1 (configuration not stated)	-15%	-2%	8%	5%	-24%
Cc1cc(C)c(S(=O)(=O)NCC(c2ccco2)S(=O)(=O)c2cccs2)c(C)c1 (configuration not stated)	u	11%	18µM*	-5%	3%
FC(F)(F)c1cccc(Nc2nc3nonc3nc2Nc2ccc(Cl)cc2)c1	5.6µM*	u	8.9µM*	u	13µM*
Cc1cc(OC(=O)c2cc(-c3ccc4c(c3)OCCO4)on2)ccc1Cl	-8%	-27%	0%	-1%	16µM*
Cc1cccc(OCC(=O)Nc2ccc3c(c2)N(C)C(=O)c2ccccc2S3)c1	u	14%	u	-13%	6%
Cc1cc(S(=O)(=O)NCC(c2ccco2)S(=O)(=O)c2cccs2)ccc1F (configuration not stated)	9µM*	5%	10µM*	-13%	15%
O=C(C1CC1)N1CCc2cc(Br)cc(S(=O)(=O)Nc3ccc(F)c(F)c3)c21	u	25µM*	u	0%	13µM*
CCCCN(C)CCNC(=O)C1CCN(c2nc3ccc(CC)cc3s2)CC1	u	u	u	12µM*	3.2µM*
O=C(Nc1cc(Cl)cc(Cl)c1)c1ccc(F)c(S(=O)(=O)NC2CCCCC2)c1	u	u	-10%	u	20µM*
COc1ccc(-n2c(=O)c3c4c(sc3n(Cc3ccccc3)c2=O)CN(C(C)=O)CC4)cc1OC	u	-1%	10%	-3%	-20%
O=C(NCCc1ccccc1)c1ccc2c(c1)nc1n2CCOC1	-3%	7.9µM*	2%	-19%	10µM*
SMILES	PMP22 txn	p53null 32C tox	S16 viability	mTORC1 inh	p53null 39C tox
Cn1cc(C(=O)N/N=C/c2cccs2)c2ccccc21	x	-11%	x	x	-19%
COc1ccc(-n2c(CCC(=O)O)ccc2-c2ccccc2)c(OC)c1	-8%	-2%	u	0%	0%
COC(=O)c1cc(Nc2nc3ccccc3nc2NS(=O)(=O)c2ccc(C)cc2)ccc1Cl	u	-18%	-9%	-1%	-6%
CN(Cc1ccccc1)C(=O)CSc1c2c(nc3ccc(Cl)cc13)CCCC2	u	u	u	13µM*	13µM*
Cc1ccc2nc(-c3ccccc3F)c(Nc3ccc(Cl)cc3)n2c1	-37%	36%	18%	-5%	20µM*
CCc1nn2c(=O)cc(COC(=O)c3ccccc3NC(=O)COc3ccc(F)cc3)nc2s1	-3%	-16%	-16%	15%	0%
COc1ccc(NC(=O)c2ccco2)cc1NC(=O)c1cc(Br)ccc1Cl	-5%	-5%	6%	-11%	11%
Cc1cn(C)c(CC(=O)Nc2ccc(F)cc2Cl)c1C(=O)O	32%	-3%	-11%	-1%	14%
Cc1ccc(-c2onc(C)c2C)cc1S(=O)(=O)Nc1cccc(Cl)c1C	-20%	40%	-15%	9%	42%
CCOc1ccccc1NC(=O)c1cc2ccc3cccnc3c2[nH]1	-6%	-6%	6%	-2%	u
COc1cc2nc(Nc3ccc(C)c(C)c3)nc(N)c2cc1OC	u	u	u	u	32µM*
O=C(NCc1cccc(Cl)c1)c1cc2c(s1)-c1ccccc1SC2	-23%	21%	-8%	-3%	-20%
O=C(N/N=C/c1cccs1)c1ccc2c(c1)OCO2	x	2.8µM*	x	x	-19%[1.84 µM]
Cc1ccc(NC(=O)/C=C/c2ccccc2)c(Br)c1	-17%	-22%	20%	18%	-28%
Cc1oc(-c2cccc(Cl)c2)nc1CN1CCCC(C(=O)NCc2ccc(F)cc2)C1 (configuration not stated)	u	-1%	-16%	3%	u
Cc1ccc(C)c(NC(=O)c2nc(S(=O)(=O)Cc3ccc(F)cc3)ncc2Cl)c1	7.6µM*	-1%	u	2.1µM*	u
CCOc1ccc(NC(=O)c2nn(C)c3c2COc2ccccc2-3)cc1	-14%	0%	3%	0%	7%
Cc1cc(C)cc(Nc2nc3cc(Cl)c(Cl)cc3nc2-n2nc(C)cc2C)c1	11%	-2%	4%	-2%	-6%
COc1cc(OC)c(N(C)C(=O)CSc2c3c(nc4ccc(Cl)cc24)CCCC3)cc1Cl	u	33%	-3%	-1%	20µM*
Cc1cccc(N2CCN(C(=O)c3ccc4c(c3)N(Cc3ccccc3F)C(=O)c3ccccc3S4=O)CC2C)c1 (configuration not stated)	9µM*	-1%	11%	-10%	1%

Compound activity: PubChem BioAssay, National Center for Advancing Translational Sciences (NCATS)
